This is an account of results in PubChem BioAssay.

Where “and” joins values, the source holds several entries; their conditions need not be identical. Equal values may be shown once. Where a structure was tested more than once in an assay, its records may differ in their call. Calls of active or inactive are those of the source. Cut-off read from the data, not from the text of the source: active = fold change permeability below about 0.7 or above about 1.3; inactive = in between.

The assay can be described thus: modulators of brain endothelial barrier permeability, primary screen, cell-based, FITC-avidin fluorescence, HTS (AID 1963498). Note: test concentration not given here. Conditions: actives lie on both sides.
For the molecule `N[C@@H](Cn1ccc(=O)c(O)c1)C(=O)O`, the fold change permeability was 1.8 (active).
For the molecule `Cc1ccc(/C(=C\CN2CCCC2)c2ccccn2)cc1`, the fold change permeability is 0.8 (inactive).
To `CCC(C)N(C)C(=O)c1cc2ccccc2c(-c2ccccc2Cl)n1` (stereo not drawn) belongs 0.9 (inactive); to `CCN(C)C(=O)Oc1cccc([C@H](C)N(C)C)c1`, 1 (inactive); to `NCCCCCCCCCCN`, 0.9 (inactive).
For `CCO/C([O-])=N/c1c[n+](N2CCOCC2)no1` the value was 0.8 (inactive).
Take `CC(C)(C=O)Cc1cc(C(C)(C)C)c(O)c(C(C)(C)C)c1`: the fold change permeability was 1.2 (inactive).
On to `Oc1cc(O)c2c(c1)O[C@H](c1ccc(O)c(O)c1)[C@@H](O)C2`, for which the fold change permeability was 0.8 (inactive).
Turning to `Cc1cn[nH]c1`, the fold change permeability was 0.8 (inactive).
On to `CC(C)NC[C@H](O)c1ccc(O)c(O)c1`, for which the fold change permeability was 1.2 (inactive) and 1.8 (active).
As for `OCCN1CCN(CCCN2c3ccccc3C=Cc3ccccc32)CC1`, the fold change permeability was 1.2 (inactive).
For `Cc1ccc(S(=O)(=O)/C=C/C#N)cc1` the value was 1.1 (inactive); for `CN1C[C@H](C(=O)N[C@]2(C)O[C@@]3(O)[C@@H]4CCCN4C(=O)[C@H](Cc4ccccc4)N3C2=O)C[C@@H]2c3cccc4[nH]cc(c34)C[C@H]21`, 1.4 (active).
Take `Nc1ccn([C@H]2CC[C@@H](CO)O2)c(=O)n1`: the fold change permeability is 1 (inactive).
To `CCCCCCNC(=O)n1cc(F)c(=O)[nH]c1=O` belongs 0.9 (inactive); to `NC(N)=NC(N)=Nc1ccccc1`, 0.9 (inactive); to `CCCn1c(=O)c2c(ncn2C)n(CCC)c1=O`, 1 (inactive).
For `COC(=O)c1c(C)[nH]c(C)c1C(=O)c1ccccc1Cc1ccccc1`, the fold change permeability is 1.2 (inactive).
